USP17 inh = human USP17-like deubiquitinase inhibition; A8MUK1; 47,000 tested, 6.5% active; inhibition, % at 50 µM; purified USP17, Ub-rhodamine cleavage fluorescence, 3 h; AID 1645855
USP7 block = blocks human USP7 ubiquitin-rhodamine cleavage | purified USP7, Ub-rhodamine cleavage fluorescence | inhibition, % at 20 µM | 47,000 tested, 0.3% active | AID 1645854
UCHL1 inh = inhibitors of human UCHL1 deubiquitinase; P09936; purified UCHL1, Ub-rhodamine cleavage fluorescence; inhibition, % at 20 µM; 47,000 tested, 0.2% active
USP8 block = inhibitors of human USP8 deubiquitinase; purified USP8, Ub-rhodamine cleavage fluorescence, 30 min; inhibition, % at 20 µM; 47,000 tested, 4.2% active; AID 1645853
USP10 block = human USP10 deubiquitinase inhibition | purified USP10, Ub-rhodamine fluorescence, 60 min | 47,000 tested, 1.1% active | AID 1645856 | inhibition, % at 20 µM | Q14694
USP30 block = blocks human USP30 ubiquitin-rhodamine cleavage; 47,000 tested, 5.3% active; purified USP30, Ub-rhodamine cleavage fluorescence; AID 1645860; inhibition, % at 25 µM
Target sequence (Q70CQ3 whole entry, looked up): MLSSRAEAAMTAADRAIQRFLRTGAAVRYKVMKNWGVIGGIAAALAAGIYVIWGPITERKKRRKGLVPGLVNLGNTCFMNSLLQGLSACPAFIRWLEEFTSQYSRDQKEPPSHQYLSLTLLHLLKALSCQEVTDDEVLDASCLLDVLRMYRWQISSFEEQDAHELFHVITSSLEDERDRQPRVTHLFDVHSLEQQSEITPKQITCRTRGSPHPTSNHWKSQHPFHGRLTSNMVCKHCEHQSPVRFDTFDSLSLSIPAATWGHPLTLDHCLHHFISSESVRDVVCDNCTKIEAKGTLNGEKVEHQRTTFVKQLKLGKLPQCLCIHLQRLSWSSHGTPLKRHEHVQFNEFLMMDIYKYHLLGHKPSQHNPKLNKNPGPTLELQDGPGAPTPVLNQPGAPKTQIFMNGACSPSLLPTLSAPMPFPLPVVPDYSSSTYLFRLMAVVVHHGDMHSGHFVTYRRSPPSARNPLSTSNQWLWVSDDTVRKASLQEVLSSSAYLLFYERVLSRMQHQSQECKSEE
* = called active by the depositor; . = not tested or not shown. The list is not random: actives were taken first. Their share in the collection is about 12%. No stated cut-off is given here; in the data, active means inhibition above about 30%; inactive means the rest.

SMILES	USP17 inh	USP7 block	UCHL1 inh	USP8 block	USP10 block	USP30 block
CC(C)(C)N=C1Nc2ncccc2NC12CCN(C(=O)Nc1ccc(Cl)cc1F)C2 (centres undefined)	-3.1	2.2	1.1	0.6	0.3	-34.5
CCc1ccc(NC(=O)CCc2nc3cccnc3n2Cc2ccccc2)cc1	71.3*	6.1	4.0	34.6*	10.9	78.9*
CCC(C)[C@H](NC(=O)[C@H](C(C)C)N1C(=O)N2CCc3c([nH]c4ccccc34)[C@@]2(C)C1=O)C(=O)NC1CCCC1 (some centres undefined)	3.6	12.3	6.8	6.9	9.8	31.7*
Cc1cccc(NC(=O)Cn2cnc3c(c2=O)CCCC3)c1	-1.8	-0.7	0.5	-11.6	1.8	-11.7
c1cncc(CNc2ncnc3c2sc2nc(N4CCOCC4)c4c(c23)CCC4)c1	31.6*	4.5	5.2	-3.7	1.0	16.9
N#Cc1cccnc1N1CCN(C(=O)Nc2cccc3ccccc23)CC1	76.8*	-24.6	17.6	91.1*	-0.2	-25.6
Cc1cc(=O)[nH]c(Sc2c(-c3ccccc3)c3cc([N+](=O)[O-])ccc3[nH]c2=O)n1	4.8	-134.7	3.3	-34.3	15.1	-83.2
CCOc1ccc(CCC(=O)N2CCC([C@@H]3C[C@H](C(F)F)n4nc(C)cc4N3)CC2)cc1	-26.8	3.3	0.1	5.9	2.5	0.0
Cn1c(NC(=O)c2cccc(Br)c2)c(-c2ccc(Cl)cc2)c(=O)c2ccccc21	40.7*	-0.5	-2.9	-6.2	14.7	-37.4
COc1ccc(S(=O)(=O)N2CCCCC2)cc1N(C)S(=O)(=O)c1ccc(C)cc1	-6.1	2.4	0.9	-0.1	7.8	8.2
Cc1cc(=O)n2c3c(c4c(cc13)c(CO)cc(=O)n4C)OC2	85.0*	-0.4	6.5	40.5*	5.9	6.8
Cc1ccccc1-c1nc(SCC(=O)N2CCCC2)c2c(=O)n(C)c(=O)n(C)c2n1	8.6	0.2	0.0	9.2	-0.4	43.5*
Cc1oc(-c2ccc(Cl)cc2)cc1C(=O)Nc1ccccc1	21.0	9.4	4.7	22.1	7.5	34.8*
O=C(NC1CCCC1)c1cccc(-c2ccc(N3CCCC3)nc2)c1	50.8*	8.1	-2.6	7.4	-1.9	-40.2
Cc1cc2occ(CC(=O)Nc3ccccc3-c3ccccc3)c2cc1C(C)C	-25.1	1.0	1.5	2.1	-5.9	-114.7
O=C(CCc1cc(Cl)no1)N1CCCCC1c1ccn[nH]1 (centres undefined)	10.2	2.8	2.1	23.0	1.0	21.6
CCc1cccc2c(C(=O)COC(=O)C(NC(=O)c3cccc(S(=O)(=O)N4CCOCC4)c3)C(C)C)c[nH]c12 (centres undefined)	10.0	7.4	5.6	22.8	-2.3	-28.1
CCc1onc(C)c1C1CCCN1S(=O)(=O)c1ccccc1 (centres undefined)	-18.7	-5.6	-2.6	-2.6	-0.2	-8.3
Cc1cc(Nc2ccc(C)c(Cl)c2)n2nc(-c3ccco3)nc2n1	-49.9	-4.1	-17.4	35.2*	-5.3	-162.3
O=c1c2ccccc2c(-c2nc(-c3cccnc3)no2)cn1-c1ccc(Cl)cc1	4.4	4.0	3.1	7.1	1.5	37.5*
C[C@@H]1CC[C@H]2C(CN3CCOCC3)C(=O)O[C@]23[C@H]1CC[C@@]1(C)O[C@@H]31 (some centres undefined)	6.5	.	1.1	6.5	0.9	17.3
Cc1c(Cl)cccc1S(=O)(=O)N1CCC2(CC1)CC2c1nc(-c2cccnc2)no1 (centres undefined)	14.6	10.5	6.1	20.1	8.4	34.7*
COc1ccc(O)c(C(=O)c2cc(C#N)c(=O)n(-c3cccc(C(F)(F)F)c3)c2)c1	17.0	-150.4	-159.5	65.2*	-3.4	-33.0
COc1ccccc1NC(=O)c1ccc(=O)n(Cc2cccc(F)c2)c1	0.0	-3.8	-0.5	0.1	3.4	8.5
Cn1ncc(-c2nc(-c3ccc(Cl)cc3)cs2)c1NC(=O)NC(=O)c1c(F)cccc1F	52.9*	1.1	1.3	5.3	7.1	.
c1ccc(-c2nnc3n2-c2ccccc2SC3)cc1	17.2	2.9	1.7	11.1	-0.5	31.1*
CCOCCSc1ncnc2c1sc1nc(N3CCOCC3)c3c(c12)CC(C)(C)OC3	8.1	0.3	3.3	2.4	1.8	26.6
Cc1ccccc1NC(=O)CSc1nc(-c2ccco2)nc2c1c(=O)n(C)c(=O)n2C	-1.6	1.9	-3.4	-118.8	-2.0	-5.3
